This note sets out measurements from PubChem BioAssay AID686996 (Broad Institute, 2013).

The campaign covered roughly 350,000 compounds. About 1,900 (0.54%) were called active.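 Rule for the calls: active = mean inhibition across replicates at least about 35%, with every replicate also reaching that limit (limit read from the data); inconclusive = only one of the two criteria met; inactive = neither criterion met.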 Only a selection was taken, and actives are over-represented in it overall.

Chain of Caspase-6 (Homo sapiens) (P55212 24-179 limits assumed): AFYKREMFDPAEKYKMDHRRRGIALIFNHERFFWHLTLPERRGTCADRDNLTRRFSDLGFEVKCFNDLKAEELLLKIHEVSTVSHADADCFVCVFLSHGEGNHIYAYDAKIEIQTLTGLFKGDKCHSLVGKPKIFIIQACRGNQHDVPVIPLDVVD
Chain of Caspase-6 (Homo sapiens) (P55212 194-293 limits assumed): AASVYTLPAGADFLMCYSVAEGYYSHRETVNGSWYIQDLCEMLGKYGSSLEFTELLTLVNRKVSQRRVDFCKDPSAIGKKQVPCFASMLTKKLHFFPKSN

The experiment addresses Caspase-6 (Homo sapiens) (UniProt P55212). The experiment in a line: human caspase-6 inhibitors, primary screen, biochemical, VEID-R110 fluorescence, single point, set 2 (AID 686996).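 Note: 0% = median of neutral control wells and 100% = no fluorescence left.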 The settings on record: purified caspase-6, Z-VEID-R110 cleavage fluorescence; at 12.5 µM; hits give high values.
As for `CCOC(=O)c1ccc(Nc2cc3ccccc3c(=O)[nH]2)cc1`, the inhibition was 87.8% (active).

For `Cc1noc(C)c1NC(=O)N(C)C[C@H]1Oc2c(NC(=O)c3nc4ccccc4s3)cccc2C(=O)N([C@@H](C)CO)C[C@@H]1C`, the inhibition was -1.84% (inactive).

On to `O=C(C[C@@H]1CC[C@@H](NS(=O)(=O)c2ccc(F)cc2)[C@@H](CO)O1)NCCc1ccncc1`, for which the inhibition is 3.03% (inactive). As for `COc1ccc(NC(=O)O[C@H]2[C@H](OC(=O)Nc3ccc4c(c3)OCO4)[C@@H](OC(=O)Nc3ccc4c(c3)OCO4)[C@@H](OC)O[C@@H]2CO)cc1`, the inhibition is -3.42% (inactive). `C[C@@H]1CCCCO[C@H](CN(C)C)[C@H](C)CN([C@@H](C)CO)C(=O)c2cc(NC(=O)Cc3ccccc3)ccc2O1`: the inhibition was -0.443% (inactive). For `Cc1ccc(-c2cnc3c(c2)C(=O)N([C@H](C)CO)C[C@@H](C)[C@@H](CN(C)C(=O)CN(C)C)O3)cc1`, the inhibition is -0.686% (inactive). For `COc1ccc(S(=O)(=O)N(CC(=O)N/N=C/c2ccc(C(=O)O)cc2)Cc2ccccc2)cc1OC`, the inhibition was 3.65% (inactive). Next, `O=C(Nc1cccc(F)c1)c1coc(=O)c(Br)c1`: 51.7% (active); `CCCCCC(=O)Nc1ccc(S(=O)(=O)Nc2ccc(Cl)nn2)cc1`: 9.99% (inactive); `C[C@H](CO)N1C[C@H](C)[C@H](CN(C)Cc2ccc(C(F)(F)F)cc2)OCCCC[C@H](C)Oc2ccc(NS(=O)(=O)c3ccc(Cl)cc3)cc2C1=O`: 0% (inactive).

Regarding `Cc1cc(C(=O)OCC(=O)N2c3ccccc3NC(=O)C2(C)C)c(C)n1-c1ccccc1`, the inhibition is -1.9% (inactive). On to `COc1cc(NC(=O)COC(=O)c2ccc([N+](=O)[O-])s2)cc(OC)c1OC`, for which the inhibition was 87.1% (active). Take `C[C@@H]1CN([C@H](C)CO)C(=O)Cc2cc(NC(=O)CCN3CCOCC3)ccc2O[C@H]1CN(C)C`: the inhibition was 0.558% (inactive).

Take `C#CCN1C(Cc2ccccc2)C(=O)O[C@H](C2CCCCC2)[C@@H]1/C=C/C1CC1` (some centres not stated): the inhibition was -4.1% (inactive). On to `C[C@@H]1CN([C@@H](C)CO)C(=O)Cc2cc(NS(C)(=O)=O)ccc2O[C@H]1CN(C)C(=O)Nc1ccccc1`, for which the inhibition is 2.54% (inactive). Next, `O=C(C1CCCC1)N1CC(=O)N2[C@H](C1)[C@@H](c1ccc(-c3cccnc3)cc1)[C@@H]2CO`: -0.455% (inactive); `COc1cccc(NC(=O)Nc2ccc3c(c2)C(=O)N(C)[C@@H]2CC[C@@H](CC(=O)NCCc4ccccc4)O[C@H]2CO3)c1`: 1.41% (inactive); `O=C(NNC(=O)c1ccccc1O)c1ccccc1O`: 73.9% (active). `N#Cc1c(N2CCCCC2)nc(N)c2c(N)nc(SCC(=O)O)cc12`: the inhibition is 43.3% (active).

For `COC(=O)c1cccc(N2C(=O)C3C4C=CC(CC4)C3C2=O)c1` (configuration not stated), the inhibition is 3.07% (inactive). Regarding `C[C@@H]1CN([C@@H](C)CO)C(=O)c2cc(NC(=O)Nc3cccc4ccccc34)ccc2O[C@@H]1CN(C)C(=O)NC1CCCCC1`, the inhibition is 0.662% (inactive). For the molecule `C[C@H]1CN([C@@H](C)CO)C(=O)Cc2cc(NS(=O)(=O)c3ccccc3)ccc2O[C@H]1CN(C)Cc1ccc(C(=O)Nc2ccccc2N)cc1`, the inhibition is -0.988% (inactive).

Take `C[C@H](CO)N1C[C@H](C)[C@H](CN(C)C(=O)C2CCC2)Oc2ncc(C#CCc3ccccc3)cc2C1=O`: the inhibition was -2.13% (inactive). Next, `COCCNC(=O)CSc1nc(N)c(NC(=O)c2ccco2)c(=O)[nH]1`: 2.38% (inactive); `C[C@H](CO)N1C[C@H](C)[C@H](CN(C)C(=O)C2CCOCC2)Oc2ncc(-c3ccccc3F)cc2C1=O`: -2.04% (inactive). Consider `O=C(CCCN1C(=O)/C(=C/c2cccs2)SC1=S)Nc1ccc(O)cc1`, for which the inhibition is 0.413% (inactive). In the case of `C[C@H](O)C#Cc1ccc2c(c1)O[C@@H](CN(C)Cc1cncnc1)[C@H](C)CN([C@H](C)CO)S2(=O)=O`, the inhibition is -2.4% (inactive). Next, `COc1ccc(Cl)cc1NC(=O)CCS(=O)(=O)c1ccc(Br)cc1`: 87.9% (active); `Cc1nc2ccccc2c(=O)n1-c1ccc(F)c(NC(=O)c2cccs2)c1`: -0.817% (inactive); `O=C(N[C@H]1CC[C@H](CCNS(=O)(=O)c2ccc(F)cc2)O[C@H]1CO)C1CCCC1`: 2.12% (inactive).

For `CN(c1ccccc1)S(=O)(=O)c1cccc(NC(=O)Cc2ccc(Cl)cc2)c1`, the inhibition was -0.727% (inactive). Regarding `O=C(O)CSc1ccc(S(=O)(=O)N2CCCC2)cn1`, the inhibition is -0.751% (inactive). Consider `Cn1c2c(c(=O)n(C)c1=O)C(c1cccc(F)c1)C(C#N)=C(N)O2` (configuration not stated), for which the inhibition was 1.86% (inactive). As to `C[C@H](CO)N1C[C@H](C)[C@H](CN(C)Cc2ccncc2)Oc2ccc(N(C)C)cc2C1=O`, the inhibition was 2.63% (inactive). Next, `O=C(C[C@H]1CC[C@H]2[C@@H](COC[C@H](O)CN2S(=O)(=O)c2cccc(F)c2)O1)NC1CCC1`: 0.605% (inactive); `O=S(=O)(c1ccccc1)N1CC[C@@H]2[C@@H](CO)Nc3ccc(-c4ccccc4F)cc3[C@@H]21`: -0.847% (inactive).

`Cc1ccccc1NC(=O)CN1C(=O)N/C(=C\c2cccn2-c2cccc(C(=O)O)c2)C1=O`: the inhibition is 63.2% (active). Next, `COc1ccc(S(=O)(=O)N2CCC(C(=O)OCC(=O)c3ccccc3)CC2)cc1[N+](=O)[O-]`: -8.89% (inactive). Next, `Cc1ccccc1-c1ccc2c(c1)O[C@H](CN(C)Cc1ccc(C(=O)O)cc1)[C@@H](C)CN([C@H](C)CO)S2(=O)=O`: -3.25% (inactive); `COc1ccc2c3c(n(C)c2c1)[C@H](CO)N(CC1CCCCC1)CC31CCN(Cc2nccs2)CC1`: -2.93% (inactive); `O=C(c1cccc(F)c1)N1CC(=O)N2[C@H](C1)[C@@H](c1ccc(C#Cc3ccc(F)cc3)cc1)[C@@H]2CO`: 1.71% (inactive). For the molecule `Cc1ccc(S(=O)(=O)N2CCN(C(=O)COC(=O)CNC(=O)c3ccc(C(C)(C)C)cc3)CC2)c(C)c1`, the inhibition is 53.3% (active). As for `COc1ccccc1-c1cccc(-c2nc(C(=O)N3CCN(C)CC3)cc3c2[C@H](CCO)N([S@@](=O)C(C)(C)C)C3)c1`, the inhibition is -1.46% (inactive). Next, `CCC(C)CN1C(=O)CN(S(C)(=O)=O)CC1(C)C(=O)Nc1ccc2c(c1)OCCO2` (configuration not stated): 39.7% (active); `CO[C@H]1CN(C)C(=O)c2ccc(NC(=O)C3CC3)cc2OC[C@@H](C)N(Cc2ccc(F)cc2)C[C@@H]1C`: 3.32% (inactive); `O=C(NCC[C@H]1CC[C@H](NS(=O)(=O)c2cccc(F)c2)[C@H](CO)O1)C1CCCCC1`: -1.12% (inactive).

As to `O=C(O)CCC(=O)NCc1ccc2[nH]c3c(c2c1)CCCC3`, the inhibition is 41.9% (active).

The inhibition is the relative decrease from the control value, in per cent.
